D1 antagonist: human D1 dopamine receptor antagonism. activity change, negative = inhibition, % at 10 µM. HEK293 TREx D1 cells, calcium flux, dopamine EC80; hits give low values. hit rate 3.2% among 360,000. AID 504652; in the data active = activity change below about -30%
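Cells carrying a force-coupled, tetracycline-inducible human D1 receptor report calcium flux. Each well gets a 10 s baseline, compound with 180 s monitoring, then an EC80 dopamine stimulus with a second 180 s kinetic read.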
D1 potentiator: human D1 dopamine receptor positive modulation. P21728. HEK293 TREx D1 cells, calcium flux, dopamine EC20 potentiation. potentiation, % at 10 µM. hit rate 0.036% among 360,000; in the data active = potentiation above about 30%
D1 ag: activates the human D1 dopamine receptor. P21728. HEK293 T-REx D1 cells, calcium flux, agonist mode. activation, % at 2 µM. hit rate 1% among 360,000
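Tetracycline-induced HEK293 TREx D1 cells, force-coupled to calcium signalling, were dye-loaded with a no-wash calcium kit. Compound was pin-added after a 10 s baseline. Fluorescence was read kinetically at 1 cycle/s for 180 s, with calcium rises flagged as agonism.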
TRHR ag: activates the human TRH receptor; TRHR cells, calcium flux fluo-8, FDSS agonist mode; activation, % at 2 µM; hit rate 0.18% among 360,000
Target sequence (P34981 whole entry, looked up): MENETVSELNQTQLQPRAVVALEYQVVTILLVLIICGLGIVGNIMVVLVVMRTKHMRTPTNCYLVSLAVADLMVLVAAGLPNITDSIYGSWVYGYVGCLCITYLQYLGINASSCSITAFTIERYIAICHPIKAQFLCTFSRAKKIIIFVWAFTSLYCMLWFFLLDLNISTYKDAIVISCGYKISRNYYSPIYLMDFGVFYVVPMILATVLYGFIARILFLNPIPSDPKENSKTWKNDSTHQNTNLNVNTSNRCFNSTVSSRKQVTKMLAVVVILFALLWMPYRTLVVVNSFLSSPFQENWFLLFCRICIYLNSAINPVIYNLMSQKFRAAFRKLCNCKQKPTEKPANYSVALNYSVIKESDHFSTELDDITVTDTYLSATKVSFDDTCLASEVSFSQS
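TRHR-expressing cells loaded with fluo-8 calcium dye; 23 nL library compound pin-transferred, kinetic FDSS fluorescence (Ex 480/Em 530) recorded about 180 s for agonist-induced calcium release, before a 10 nM TRH EC20 addition for potentiator mode.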
TRHR enhancer: TRH receptor (human) allosteric enhancement; enhancement, % at 2 µM; hit rate 0.66% among 360,000; TRHR cells, fluo-8 calcium fluorescence, EC20 TRH enhancement; in the data active = enhancement above about 30%
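Enhancer read-out: after compound pinning and an initial kinetic agonist-mode read, an EC20 of TRH (10 nM final) was injected and fluo-8 calcium signal (Ex 480/Em 530) followed at 1 s/cycle for 100 cycles in TRHR-expressing cells.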
Each line names hits and unclear results; the compound was inactive in the other large screens; ! = not confirmed by another sample. Shown are actives, neighbours in structure and some others; about 4.6% of the full set was active somewhere. Cut-off read from the data, not from the text of the source, unless noted: active = activation above about 30%; inactive = the rest.

O=C(c1cnn2c(C(F)(F)F)cc(-c3cccs3)nc12)N1CCN(C(c2ccccc2)c2ccccc2)CC1	D1 antagonist -46.5
CC(C)CC1NC(=O)N(CC(=O)Nc2cccc(Br)c2)C1=O (stereo not drawn)	D1 antagonist -39
Cc1ccc2cccc(OCCOCCOc3ccccc3Br)c2n1	none
COCCCNC(=O)/C(C#N)=C/c1ccc(F)cc1	none
COc1ccc(NC(=O)NC(C)c2c(-n3cccc3)sc3c2CCN(C)C3)c(OC)c1 (stereo not drawn)	none
CCOc1ccc2[nH]c(=O)c(CN(CC3CCCN3CC)C(=O)NCc3ccccc3)cc2c1 (stereo not drawn)	D1 antagonist -50.3
Cc1ccc(CCNC(=O)c2ccc(CSCc3ccccc3Cl)o2)cc1	none
O=c1oc2ccccc2c(N2CCN(c3ccccc3F)CC2)c1CN1CCCC1	none
COC(=O)c1sc(=S)n(-c2cccc(Cl)c2)c1N	D1 antagonist -33.6
Oc1ccc(-c2csc(Nc3ccccn3)n2)cc1	D1 antagonist -79
COc1ccc(SCCN2CC[C@@H](O)CCC2=O)cc1	D1 antagonist -58
COc1cccc2cc(C(=O)Nc3ccc(CC(=O)O)cc3)c(=O)oc12	none
Cc1cc(C)c(NC(=O)CSc2ccc(-c3ccccn3)nn2)c(C)c1	D1 antagonist -48!
CC(=O)c1c(Cl)nc2cccc3c2c1-c1ccccc1C3=O	TRHR enhancer 34
Cc1ccc(C)c(NC(=O)CSc2nc(=O)n(Cc3ccccn3)c3c2CCC3)c1	none (no result: D1 antagonist)
CNC(=O)C(=O)NCCC1CCCCN1S(=O)(=O)c1cccs1 (stereo not drawn)	none
CCc1ccccc1NC(=O)c1cn(C)c(=O)c2ccccc12	D1 antagonist -68.9
Cc1cc(C)cc(NS(=O)(=O)c2coc(C(N)=O)c2)c1	none
COc1ccc(CN2CCC(CO)(Cc3cccc(C(F)(F)F)c3)CC2)cc1Cn1cccn1	D1 ag 34
COc1ccc(CNC(=O)C(c2ccco2)N(C(=O)Cc2cccs2)c2cccnc2)cc1 (stereo not drawn)	D1 antagonist -34.9
C=CCn1ccc(=NC=C(C#N)C#N)c2ccccc21	D1 ag 31
CC(=O)Nc1cccc(C(=O)OCC(=O)c2ccccc2Cl)c1	none
Cc1ccc(NC(=O)C(=O)NCC(c2cccnc2)N2CCN(Cc3ccccc3)CC2)cc1 (stereo not drawn)	none
COc1cc(C(=O)Nc2cccc(OCc3cc(=O)n4c(C)csc4n3)c2)cc(OC)c1OC	none
O=C(NCCCN1CCOCC1)c1ccc2c(c1)N(Cc1cccc(Cl)c1)C(=O)c1ccccc1S2	none
COc1ccc(CCN=C(N)C(C)c2ccccc2)cc1OC (stereo not drawn)	none
COc1ccc(OC)c(NC(=O)Cn2c(=O)n(-c3ccc(Cl)cc3)c(=O)c3c(C)c(C)sc32)c1	none
COc1ccc(NS(=O)(=O)c2ccc(S(=O)(=O)N3CCOCC3)cc2)cc1	D1 antagonist -33, D1 ag 34
O=[N+]([O-])c1ccccc1CN1CCN(Cc2c[nH]c3ccccc23)CC1	D1 antagonist -30.1
COc1cc2ccccc2cc1C(=O)N(CCN(C)C)c1nc2c(F)cc(F)cc2s1	D1 antagonist -35.8
NS(=O)(=O)c1ccc(NC(=O)/C=C/c2ccc3c(c2)OCO3)cc1	D1 antagonist -48
CC1CN(C(=O)CSc2nnc(-c3cccs3)n2N)CC(C)O1 (stereo not drawn)	D1 antagonist -34.3
CCC(C)(C)NC(=O)c1cc(C(=O)OC)cc([N+](=O)[O-])c1	none
Cc1ccc(S(=O)(=O)N(Cc2ccccc2)c2ccccc2C(=O)NCc2cccnc2)cc1	D1 antagonist -38
CC(/C=N/NC(=O)Cc1cc(=O)[nH][nH]1)=C\c1ccccc1	D1 ag 57
CCN(CC)CCNC(=O)c1sc2ncccc2c1-n1cccc1	D1 antagonist -35.7
COc1ccc(CCN2CCC(CNC(=O)c3cnn(-c4ccccc4)c3C3CCN(C(=O)OC(C)(C)C)CC3)CC2)cc1	D1 ag 38
N#Cc1cc(Cl)c(N2CCOCC2)cc1C#N	none (no result: D1 antagonist)
CC(C)c1ccc(OCc2ccc(C(=O)N3CCCC3)o2)cc1	D1 antagonist -33.8, D1 ag 69.6 (no result: D1 potentiator)
C/C(=N/NC(=O)c1ccc(Cl)s1)c1cccnc1	D1 antagonist -48.3
C[C@@H]1CN(C(=O)c2ccc(OC3CCN(S(=O)(=O)N(C)C)CC3)cc2)C[C@H](C)O1	D1 antagonist -30.3
Cc1ccc2nc(COc3ccccc3NC(=O)c3ccc(F)cc3)cc(=O)n2c1	none
COc1ccc(-n2ncc3c(NC4CCCC4)ncnc32)cc1	none
Cc1nc(SCC(=O)c2ccc(Cl)cc2)c([N+](=O)[O-])[nH]1	D1 antagonist -39.8
COC(=O)c1ccc(-n2nnnc2SCC(=O)N2CCCCC2)cc1	D1 antagonist -30
CCOC(=O)C1CCN(C(=O)Cn2c(=O)oc3cc(S(=O)(=O)N4CCC(C)CC4)ccc32)CC1	D1 antagonist -39
Cc1cc(OCC(=O)N[C@@H](CSCc2ccccc2)C(=O)O)c2c(C)c(C)c(=O)oc2c1	TRHR enhancer 41
Cc1occc1-c1nnc(SCC(=O)Nc2nc(C(C)(C)C)cs2)o1	D1 ag 31 (no result: D1 antagonist)
COc1ccc(O)c(C(=O)c2cnc3onc(C)c3c2)c1	D1 antagonist -39.3
Cc1csc(SCCn2c(N3CCN(c4ccccc4)CC3)nc3c2c(=O)[nH]c(=O)n3C)n1	D1 antagonist -64
Cc1cc(C)c(C(=O)N2CCCC(Nc3ccc(F)cc3)C2)o1 (stereo not drawn)	none
CC(=O)Nc1ccc2c(COC(=O)[C@H](C)N3C(=O)C4CCCCC4C3=O)cc(=O)oc2c1 (stereo partly drawn)	none
C#CCn1c(C2CC(=O)N(c3ccc(OC)cc3)C2)nc2ccccc21 (stereo not drawn)	none
COc1ccc(-c2cc(-c3ccc(O)cc3)nc(N)c2C#N)cc1	none
CC(C)(C)OC(=O)N1CCC(c2c(C(=O)NCCN3CCC(Cc4ccccc4)CC3)cnn2-c2ccc(F)cc2)CC1	D1 ag 40
Cc1ccc2c(c1)sc1nc(-c3cc4cc(Cl)ccc4oc3=O)cn12	none
CCOc1ccc2c(c1)c(=O)c(S(=O)(=O)c1ccccc1)cn2CC(=O)Nc1ccccc1OC	none
COc1ccccc1C(=O)NNC(=S)Nc1ccccc1	D1 antagonist -30.6
Cc1ccccc1CC(=O)NCCN1CCCCC1	none
CCn1cc(C2N3CC4(C)CN2CC(C)(C3)C4=O)c2ccccc21 (stereo not drawn)	D1 antagonist -76 (no result: D1 potentiator)
CCN(CC)CCCNC(=O)C1CCN(S(C)(=O)=O)CC1	none
COC(=O)c1ccc2nc(C)cc(Nc3cccc(Cl)c3C)c2c1	none
O=C(Cc1ccccc1)N/N=C/c1cccs1	none
COc1cc(NC(=O)C/C(C)=N/NC(=O)c2ccccn2)c(OC)cc1Cl	none
CCCNC(=O)c1c(N)n(-c2cccc(OC)c2)c2nc3ccccc3nc12	none
